Data on 52 compounds can be found in ChEMBL document CHEMBL4513216, “Probing the Open Global Health Chemical Diversity Library for Multistage-Active Starting Points for Next-Generation Antimalarials” (ACS Infect Dis, 2020).

Each structure is given as a SMILES string. The campaign covered roughly 69,000 compounds. About 8,600 (12%) showed an effect of 50% or more. Only a selection was taken, and strong results are over-represented in it overall.

This experiment has as its system Plasmodium berghei. Kind of experiment: Screen against P. berghei liver stage (PbLuc), transformed with Luciferase, at 10uM. It is filed as functional, HepG2. The conditions noted are these: tested at 10 uM.
Regarding `O=C(NCCCn1ccnc1)NCC(c1ccco1)N1CCCCC1` (configuration not stated), the INHIBITION is -67.3%.

Turning to `CC(C)(C)c1cc(CNC(=O)c2cc(COc3ccccc3)[nH]n2)[nH]n1`, the INHIBITION was -47%. `CCOCC1CN(C(=O)CS(C)(=O)=O)Cc2cnn(C)c21` (configuration not stated): the INHIBITION is on record as 19.5%. Consider `COc1cc(CN(C)C(C)c2ccccn2)cc2c1OCO2` (configuration not stated), for which the INHIBITION was found to be 58.6%. As for `COc1ccc(N2CCC(NC(=O)c3ccc(C#N)cc3)CC2)cc1`, the INHIBITION is on record as 41.8%. The same measure for `Cc1cnn(C2CN(Cc3nc(-c4ccccn4)no3)C2)c1`: 51.1%.

Turning to `Cc1noc(C)c1CNCc1nn(-c2ccccc2)c2c1CCC2`, the INHIBITION is listed as -0.159%. For `CN(C)c1cc(C(=O)NC2(c3cccc(F)c3)CCOCC2)ccn1`, the INHIBITION came out at 27.5%. On to `O=C1CCCC2=Nc3nonc3NC(c3ccccc3Cl)C12` (configuration not stated), for which the INHIBITION was 12.3%. With `COc1ccc(C(=O)N2CCCC2c2cnn(C)c2)cn1` (configuration not stated), the INHIBITION is listed as -11.9%. In the case of `Cc1n[nH]c(C)c1NC(=O)CN1CCCC1c1c(C)nn(C)c1C` (configuration not stated), the INHIBITION came to 9.54%. `CNS(=O)(=O)c1cc(C(=O)NC2COc3ccccc32)cc(C)c1C` (configuration not stated): the INHIBITION is given as 18.4%. Turning to `O=C1NCC2(CCCN(C(=O)c3csc(-c4cccs4)n3)C2)O1` (configuration not stated), the INHIBITION was 22%.

In the case of `Cn1cc(N2CCCC(SCc3nc(C4CC4)no3)C2=O)cn1` (configuration not stated), the INHIBITION is 51.2%. `OC1CCN([C@@H]2CCN(c3nc(-c4ccccc4)no3)C[C@H]2O)CC1`: the INHIBITION stood at 69.8%. Consider `Cc1cc(C(F)(F)F)nc(CNC(=O)C2CCCCCN2C)n1` (configuration not stated), for which the INHIBITION is on record as 54.5%. For the compound `COc1ccc(CN2C[C@H]3C[C@H](CN(C)C)O[C@H]3C2)cc1`, the INHIBITION was found to be 28.4%. For the compound `CCCOC(=O)N1CCc2cccc(S(=O)(=O)N3CCOCC3)c2C1`, the INHIBITION was found to be 20.3%. With `CSc1ncccc1C(=O)N1C[C@@H]2CC[C@H]1CN(C(C)=O)C2`, the INHIBITION is reported as -31.1%. With `CN(C)S(=O)(=O)NCC1OCCc2cn(CC3CCOCC3)nc21` (configuration not stated), the INHIBITION is listed as 20.1%.

Turning to `COC[C@@H]1CCC[C@@]12CN(C(=O)N(C)C)CCO2`, the INHIBITION is 28.5%.

On to `CCCNC(=O)NC(=O)CNC(C)(C)c1ccc2c(c1)OCCO2`, for which the INHIBITION is reported as -4.94%. Take `CCc1ncc(CN2CCC(O)(c3ccccc3F)CC2)cn1`: the INHIBITION worked out at 18.2%. The same measure for `NC(=O)CN1CCCC1c1csc(Nc2cnccn2)n1` (configuration not stated): 51.5%; for `CC(=O)NCc1ccc(C(=O)N2CCCC2c2cnn(C)c2)o1` (configuration not stated): -1.88%. The figure for `CCc1nnc(Nc2cc(C)nc(C3CCN(c4ncccn4)C3)n2)s1` (configuration not stated) is -11.4%; for `CC(C)(C)CN1CCC(c2nccnc2Nc2cnccn2)CC1` it is -0.232%. Take `Cc1n[nH]c(C)c1CCC(=O)NCC1CCCN(C2CCCC2)C1` (configuration not stated): the INHIBITION stood at 38.6%. Consider `CCC(CC)n1ncc(C(=O)NS(=O)(=O)c2ccsc2)c1C`, for which the INHIBITION stood at 38.4%. Consider `Cc1cc(Oc2ccc(NC(=O)C3CC3)cc2)cc(C2CCNCC2)n1`, for which the INHIBITION was 10.535%. As for `Cc1ccn2c(=O)cc(CSCC(=O)Nc3nnc(C(C)C)s3)nc2c1`, the INHIBITION amounted to 52.5%.

With `COCCN1CCCC2(CCN(Cc3noc(C4CCCC4)n3)C2)C1=O` (configuration not stated), the INHIBITION is 9.56%. `Cc1sc2ccccc2c1S(=O)(=O)NCCNC(=O)C(C)C`: the INHIBITION came out at -35%. For the compound `Cc1nc(O)cc(C2CCN(C(=O)c3[nH]nc4c3CC(C)CC4)CC2)n1` (configuration not stated), the INHIBITION came out at 9.52%.

Consider `CC(C)n1c(=O)c2ccccc2n(CCN(C)C)c1=O`, for which the INHIBITION was -0.29%. Consider `CC(C)(C)CN1CCCC2(CCN(C(=O)c3cn[nH]c3)C2)C1` (configuration not stated), for which the INHIBITION is 68%. For the compound `CN1CCN(C(=O)[C@@H]2C[C@@H]3CCN(c4cccc(F)c4)C[C@H]3O2)CC1`, the INHIBITION was 23.3%.

`CCc1sc(C(=O)NC2CC2)cc1C`: the INHIBITION is 38%. Consider `CCOCCN1CCCC1CS(N)(=O)=O` (configuration not stated), for which the INHIBITION worked out at 61.5%. Consider `O=C(c1cc2ccccc2[nH]1)N1CCC(Nc2cccnn2)CC1`, for which the INHIBITION came out at 31.2%. The figure for `NC(=O)NCC(=O)N1CCC2(CC1)c1ccccc1CC2O` (configuration not stated) is 28.3%; for `c1cc(CNc2cnc(C3CCCN3)cn2)ccn1` (configuration not stated) it is 3.03%; for `O=C(c1nc(=O)[nH][nH]1)N1CCCC(c2cc(C(F)(F)F)[nH]n2)C1` (configuration not stated) it is 29.1%. The same measure for `Cc1cc(-c2nn(C)c(Cl)c2CN2CC[C@H](CO)[C@@H](O)C2)no1`: 36.7%; for `COC[C@H]1CCC[C@]12CN(S(=O)(=O)c1cccs1)CCO2`: -0.554%.

`COCCNC(=O)c1ccc2c(=O)n3c(nc2c1)CCN(C)CC3`: the INHIBITION was -48.5%.

For `CCCC(=O)NCCc1nc2cc(-c3ccc(OC)cc3)ncn2n1`, the INHIBITION was -3%. The same measure for `OCCCNc1nc(O)c2c(n1)-c1ccccc1CC21CCCCC1`: 77.2%. For the compound `Oc1cc(CN2CCC(O)(Cn3ccnc3)CC2)nc2ccc(F)cc12`, the INHIBITION worked out at 62.8%.

For `Cc1noc(Cl)c1CCC(=O)N1CCN(c2ccccc2)CC1`, the INHIBITION is 26.5%.

With `Cc1cc(N)nc(C2(C)CCCN2C(=O)Cc2ccc(F)cc2)n1` (configuration not stated), the INHIBITION was 29.2%.

Take `Cn1cccc1CNC(=O)N(CCO)C1CCCc2ccccc21` (configuration not stated): the INHIBITION came to 26.8%.
